The target in experiment [1] is Lysosomal acid glucosylceramidase (Homo sapiens) (UniProt P04062). The experiment in a line: Glucocerebrosidase-p2 (AID 348; in the data active = potency below about 10 µM; also: potency is read from the fitted curve at half-maximal effect). The conditions noted are these: purified GBA, blue fluorogenic substrate, 40 min. In outline: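 Compounds titrated from 0.6 nM upwards against 0.2 nM enzyme in pH 5.9 citric acid/KH2PO4, taurocholate, tween-20; blue fluorogenic substrate 80 uM, 40 min room temperature, stopped and read Ex 365/Em 440 for AC50.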
Chain of Lysosomal acid glucosylceramidase (Homo sapiens) (P04062 whole entry, looked up): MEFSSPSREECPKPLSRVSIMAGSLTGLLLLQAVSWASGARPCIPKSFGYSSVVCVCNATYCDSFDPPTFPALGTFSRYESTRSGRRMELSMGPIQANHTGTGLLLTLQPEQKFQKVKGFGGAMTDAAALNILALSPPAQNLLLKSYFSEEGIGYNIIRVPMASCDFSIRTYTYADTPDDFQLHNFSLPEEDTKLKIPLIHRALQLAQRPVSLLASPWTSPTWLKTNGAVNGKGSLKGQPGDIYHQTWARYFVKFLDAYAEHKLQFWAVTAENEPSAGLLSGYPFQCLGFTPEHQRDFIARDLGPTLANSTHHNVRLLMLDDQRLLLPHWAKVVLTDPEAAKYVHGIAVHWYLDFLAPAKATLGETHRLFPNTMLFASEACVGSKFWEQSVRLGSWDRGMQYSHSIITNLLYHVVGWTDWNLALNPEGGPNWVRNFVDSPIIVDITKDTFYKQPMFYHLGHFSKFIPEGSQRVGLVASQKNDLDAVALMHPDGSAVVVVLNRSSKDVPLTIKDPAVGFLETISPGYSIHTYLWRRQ

Experiment [2] is described as follows: AP1 Signaling Pathway (AID 357; active = well fitted curve in either direction with a large enough effect, not every such curve was filed as active; also: % is scaled to controls: 0 for no effect and ±100 for the full control effect). Conditions: ME-180 AP-1-bla reporter, EGF-induced, beta-lactamase ratio, 5 h; at 7.69 µM (top of the series) unless noted. In short, it runs like this: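 AP-1-bla ME-180 cells with beta-lactamase reporter under AP-1 response element, stimulated with EC50 EGF; compounds titrated, 5 hours at 37 degrees Celsius. CCF4 read at 460/530 nm ratio; positive and negative modulators judged by AC50.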

Experiment [3] concerns the target Mitogen-activated protein kinase 10 (Mus musculus) (UniProt Q61831). The experiment in a line: JNK3 AlphaScreen Assay (AID 530; active = well fitted curve in either direction with a large enough effect, not every such curve was filed as active;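 also: kinase came from lysate of stimulated human HepG2 cells; signal reports phosphorylation of biotinylated GST-cJun 1-79 at Ser73 with 10 µM ATP; % is scaled to controls: 0 for no effect and ±100 for the full control effect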). Conditions: JNK3 lysate, c-Jun phosphorylation; series mostly up to 57.1 µM. In short, it runs like this: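 qHTS format: compounds tested as titrations against IL-1beta/TNF-alpha-activated HepG2 lysate JNK3 with biotin-GST-cJun substrate and 10 uM ATP at room temperature. Loss of anti-phospho-cJun AlphaScreen signal indicates inhibition.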

Experiment [4] deals with 3',5'-cyclic-AMP phosphodiesterase 4B (Homo sapiens) (UniProt Q07343). Briefly: qHTS Assay for Inhibitors of PDE-IV (AID 607; active = well fitted activation curve with a large enough effect in the main read-out, with a control signal flat, not every such curve was filed as active; also: % of control where 0% means no effect). The conditions noted are these: HEK293 ACTOne CNG channel cells, membrane potential fluorescence; series mostly up to 22.9 µM. In short, it runs like this:
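ACTOne HEK293 cells carry a modified cAMP-gated CNG channel and express endogenous PDE4; plated 1000 cells/well, compounds up to 22.9 uM final. Membrane-potential dye fluorescence (ex 535/em 590) was read; parental cells received 10 uM forskolin + 100 uM RO 20-1724.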
(In general: qHTS replaces the single test concentration by a dilution series.)

Experiment [5] concerns the target ATP-dependent 6-phosphofructokinase (Trypanosoma brucei brucei) (UniProt O15648). The experiment in a line: qHTS Assay to Find Inhibitors of T. brucei phosphofructokinase: hit validation (AID 492961). Also: % is scaled to controls: 0 for no effect and ±100 for the full control effect. Conditions: T. brucei PFK, ADP-Glo luminescence; series mostly up to 51.4 µM. In short, it runs like this:
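Luminescence from ADP-Glo reports ADP generated as T. brucei PFK (1.25 nM) phosphorylates 0.5 mM fructose-6-phosphate using 0.1 mM ATP. Reactions ran 45 min at room temperature, pH 8.0.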

Experiment [6] has as its target Ubiquitin carboxyl-terminal hydrolase 1 (Homo sapiens) (UniProt O94782). Briefly: Inhibitors of USP1/UAF1: Pilot qHTS (AID 504865).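 Also: rhodamine fluorescence freed from ubiquitin-rhodamine substrate followed over time; top concentration of the series differs between compounds; % is scaled to controls: 0 for no effect and ±100 for the full control effect; nearly all actives have a fitted effect of over 35% in size.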 The conditions noted are these: purified USP1/UAF1, Ub-rhodamine cleavage fluorescence; series mostly up to 114 µM. In short, it runs like this:
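1nM USP1/UAF1 + cpd, 15 min RT; start w/ Ub-Rho 150nM final; kinetic FL 480/540 nm, 6 reads q60 s. Buffer 50mM HEPES pH 7.8, 0.5mM EDTA, 1mM TCEP, 0.01% Tween-20, 0.1 mg/ml BSA.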

The nature of experiment [7]: S16 Schwann cell viability assay (CellTiter-Glo assay) (AID 624031).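 Also: native untransfected S16 rat Schwann cells; cellular ATP luminescence as a viability measure; plate controls were DMSO-treated cells for no effect and cell-free wells for full effect; nearly all actives have a fitted effect of over 70% in size.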 Conditions: S16 rat Schwann cells viability, 24 h; series mostly up to 57.5 µM. In outline:
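Concentration-effect curves come from CellTiter-Glo luminescence of S16 rat Schwann cells after 24 h compound exposure. Each reading was normalized to DMSO wells (0%) and wells without cells, and curves were ranked by r2 and response magnitude.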

Experiment [8] can be described thus: S16 Schwann cell PMP22 intronic element firefly luciferase assay (AID 624032).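 Also: plate controls were DMSO for no effect and PTC124 positive control mean for full effect; nearly all actives have a fitted effect of over 30% in size.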 Conditions: S16 rat Schwann cells, PMP22 element FLuc, 24 h; series mostly up to 57.5 µM. In short, it runs like this: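 Rat S16 Schwann cells stably carrying firefly luciferase driven by a PMP22 intronic element, in 10% FBS, treated 24 h at 37 C. ONE-Glo luminescence normalized to PTC124 control and DMSO (0%); curves classed by r2, magnitude and activity.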

The nature of experiment [9]: S16 Schwann cell PMP22 intronic element beta-lactamase assay (AID 624044; calls by dose curve;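 also: 0% = DMSO and -100% = potassium clavulanate positive control; nearly all actives have a fitted effect of over 15% in size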). The conditions noted are these: S16 rat Schwann cells, PMP22 element beta-lactamase FRET, 24 h; series mostly up to 38.3 µM. In outline: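 Rat S16 Schwann cells with beta-Lac driven by a PMP22 intronic element, compound-treated 24 h at 37 °C. LiveBLAzer FRET B/G read: 460 nm normalized to potassium clavulanate vs DMSO; 535 nm FRET as viability; concentration-effect curves classified.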

The subject of experiment [10] is 3D7. Briefly: qHTS profiling for inhibitors of Plasmodium falciparum proliferation (AID 504749). Also: nearly all actives have a fitted effect of over 60% in size. Also: potency is read from the fitted curve at half-maximal effect.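 As to activity, negative = inhibition: 0% = DMSO vehicle and full inhibition = artemisinin control.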 Conditions: P. falciparum in erythrocytes, SYBR Green DNA, 72 h; series mostly up to 28.7 µM. In outline: (§1)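 Readout was DNA-dye fluorescence from lysed cultures, ex 485/em 535 nm. Parasitized red cells had grown 72 h with compound; data scaled between 0.29 uM artemisinin and DMSO wells and corrected using vehicle-only plates.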

Experiment [11] relates to CP191. The description is as above. Conditions: P. falciparum in erythrocytes, SYBR Green DNA, 72 h; series mostly up to 28.7 µM. In outline: as §1
Experiment [12] concerns CP237. Described as above. Conditions: P. falciparum in erythrocytes, SYBR Green DNA, 72 h; series mostly up to 28.7 µM. In outline: as §1
For experiment [13], the system named is CP250. Described as above. The conditions noted are these: P. falciparum in erythrocytes, SYBR Green DNA, 72 h; series mostly up to 28.7 µM. In short, it runs like this: as §1
The subject of experiment [14] is CP252. The experiment is described as above. Conditions: P. falciparum in erythrocytes, SYBR Green DNA, 72 h; series mostly up to 28.7 µM. In short, it runs like this:
as §1

The test system of experiment [15] is Dd2. The description is as above. The conditions noted are these: P. falciparum in erythrocytes, SYBR Green DNA, 72 h; series mostly up to 28.7 µM. In short, it runs like this:
as §1

Experiment [16] relates to FAB9. The description is as above. Conditions: P. falciparum in erythrocytes, SYBR Green DNA, 72 h; series mostly up to 28.7 µM. In outline:
as §1

Experiment [17] concerns HB3. Described as above. Conditions: P. falciparum in erythrocytes, SYBR Green DNA, 72 h; series mostly up to 28.7 µM. In outline:
as §1

Experiment [18] deals with PC15. The experiment is described as above. The conditions noted are these: P. falciparum in erythrocytes, SYBR Green DNA, 72 h; series mostly up to 28.7 µM. In short, it runs like this: as §1
In experiment [19] the test system is PC26. The description is as above. Conditions: P. falciparum in erythrocytes, SYBR Green DNA, 72 h; series mostly up to 28.7 µM. In outline: as §1
In experiment [20] the test system is PC49. Described as above. The conditions noted are these: P. falciparum in erythrocytes, SYBR Green DNA, 72 h; series mostly up to 28.7 µM. In outline: as §1
Experiment [21] relates to W2. The description is as above. Conditions: P. falciparum in erythrocytes, SYBR Green DNA, 72 h; series mostly up to 28.7 µM. In short, it runs like this:
as §1

In experiment [22] the target is Cytochrome P450 1A2 (Homo sapiens) (UniProt P05177). Briefly: p450-cyp1a2 (AID 410; calls by dose curve;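 also: -100% = full effect of reference inhibitor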). Conditions: recombinant CYP1A2, luciferin-ME demethylation, luminescence; series mostly up to 11.4 µM. In short, it runs like this:
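Inhibition was calculated relative to 57 uM furafylline (full inhibition). The reaction used human CYP1A2 at 20nM with Luciferin-ME at its Km, 100uM, driven by an NADPH-regenerating system for 60 min at room temperature.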

Experiment [23] can be described thus: NFAT Signaling Pathway (AID 444; active = well fitted curve in either direction with a large enough effect, not every such curve was filed as active;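 also: carbachol stimulus at about its EC50 of 1 µM final; % is scaled to controls: 0 for no effect and ±100 for the full control effect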). The conditions noted are these: Jurkat NFAT-bla M1, carbachol, beta-lactamase ratio, 5 h; at 7.69 µM (top of the series) unless noted. In short, it runs like this: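 Jurkat cells with NFAT-driven β-lactamase reporter and co-expressed M1 receptor, stimulated with carbachol (final 1 uM, ~EC50), compound titration, 5 h at 37 °C. CCF4 loaded 1 h at RT; 460/530 nm ratio gave %activity and AC50.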

Experiment [24] is described as follows: Stat Signaling Pathway (AID 446; active = well fitted curve in either direction with a large enough effect, not every such curve was filed as active). Conditions: ME-180 (cervical carcinoma) SIE beta-lactamase reporter, IL-6 stimulated, 5 h; at 7.69 µM (top of the series) unless noted. In outline:
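ME-180 SIE-bla cells; overnight plating; cpd + IL-6 40 pM, 5 h, 37 C; LiveBLAzer 2.5 h RT; 460/530 nm emission ratio. Normalized to 300 pM IL-6 and 125 nM JAK inhibitor controls.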

For experiment [25], the target named is Glucocorticoid receptor (Homo sapiens) (UniProt P04150). Briefly: GR-GFP Redistribution (AID 450;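 active = compounds whose dose series gives a full or clear partial fitted curve of increased nuclear translocation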; also: potency is read from the fitted curve at half-maximal effect). The conditions noted are these: U2OS GR-GFP nuclear translocation, laser cytometry, 2 h.
Chain of Glucocorticoid receptor (Homo sapiens) (P04150 whole entry, looked up): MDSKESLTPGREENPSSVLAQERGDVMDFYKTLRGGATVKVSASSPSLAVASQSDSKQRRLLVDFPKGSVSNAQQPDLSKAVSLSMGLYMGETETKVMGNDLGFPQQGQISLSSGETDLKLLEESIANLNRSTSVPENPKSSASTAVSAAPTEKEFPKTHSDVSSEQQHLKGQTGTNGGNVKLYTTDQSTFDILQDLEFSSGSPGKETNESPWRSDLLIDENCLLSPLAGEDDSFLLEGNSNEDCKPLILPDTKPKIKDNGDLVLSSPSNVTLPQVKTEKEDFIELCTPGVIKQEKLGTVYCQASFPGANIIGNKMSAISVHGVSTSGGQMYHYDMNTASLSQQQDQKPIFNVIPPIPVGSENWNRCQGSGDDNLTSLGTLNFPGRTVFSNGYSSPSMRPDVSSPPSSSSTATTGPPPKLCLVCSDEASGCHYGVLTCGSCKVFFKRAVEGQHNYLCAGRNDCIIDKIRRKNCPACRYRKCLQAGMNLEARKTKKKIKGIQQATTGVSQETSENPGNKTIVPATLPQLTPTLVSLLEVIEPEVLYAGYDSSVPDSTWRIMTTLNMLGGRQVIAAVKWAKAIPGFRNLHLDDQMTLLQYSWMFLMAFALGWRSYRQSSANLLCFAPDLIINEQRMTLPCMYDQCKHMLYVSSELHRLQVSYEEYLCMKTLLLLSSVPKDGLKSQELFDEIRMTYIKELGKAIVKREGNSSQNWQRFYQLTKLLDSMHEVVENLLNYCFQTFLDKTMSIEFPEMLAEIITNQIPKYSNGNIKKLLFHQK
The target is the same in experiment [26]. Briefly: GR-EFC Redistribution (AID 451; calls by dose curve; also: potency is read from the fitted curve at half-maximal effect). Conditions: CHO-K1 GR-EFC translocation, beta-gal luminescence, 2 h. In short, it runs like this:
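CHO-K1 cells expressing nuclear EA and GR-ED fragments of b-gal; compounds titrated up to 46 uM final, 2 h at 37 C. GR nuclear translocation read as complemented b-gal luminescence after 1 h RT detection.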

Values without a mark were called inactive. Records with an inconclusive call do not appear. Active and inactive are the calls of the source. Unless noted, calls follow the shape of the dose curve; as a rule, active = well fitted curve in the direction sought with a large enough effect; inconclusive = small, poorly fitted or top-dose-only effect, or another doubt; inactive = no such curve, though single readings can be large; an effect the other way counts as inactive or inconclusive.

Chain of 3',5'-cyclic-AMP phosphodiesterase 4B (Homo sapiens) (Q07343 whole entry, looked up): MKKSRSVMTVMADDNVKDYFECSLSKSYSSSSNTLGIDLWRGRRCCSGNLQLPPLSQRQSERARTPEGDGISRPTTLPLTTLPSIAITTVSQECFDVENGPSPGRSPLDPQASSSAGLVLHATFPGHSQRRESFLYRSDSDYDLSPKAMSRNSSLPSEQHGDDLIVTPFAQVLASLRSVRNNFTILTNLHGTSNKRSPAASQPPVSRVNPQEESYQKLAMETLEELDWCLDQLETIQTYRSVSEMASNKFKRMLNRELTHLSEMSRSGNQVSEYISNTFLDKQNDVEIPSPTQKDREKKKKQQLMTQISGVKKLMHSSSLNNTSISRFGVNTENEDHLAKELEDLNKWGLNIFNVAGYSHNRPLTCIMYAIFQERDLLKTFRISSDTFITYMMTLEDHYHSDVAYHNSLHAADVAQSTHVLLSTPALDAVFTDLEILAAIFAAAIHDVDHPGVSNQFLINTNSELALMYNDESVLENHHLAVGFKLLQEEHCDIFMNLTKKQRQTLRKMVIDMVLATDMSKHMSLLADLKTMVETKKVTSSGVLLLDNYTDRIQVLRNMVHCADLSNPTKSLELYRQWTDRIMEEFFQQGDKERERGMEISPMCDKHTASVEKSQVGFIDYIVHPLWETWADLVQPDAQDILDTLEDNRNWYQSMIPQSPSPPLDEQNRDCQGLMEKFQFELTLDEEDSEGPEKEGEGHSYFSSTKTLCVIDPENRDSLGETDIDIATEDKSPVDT
Chain of ATP-dependent 6-phosphofructokinase (Trypanosoma brucei brucei) (O15648 whole entry, looked up): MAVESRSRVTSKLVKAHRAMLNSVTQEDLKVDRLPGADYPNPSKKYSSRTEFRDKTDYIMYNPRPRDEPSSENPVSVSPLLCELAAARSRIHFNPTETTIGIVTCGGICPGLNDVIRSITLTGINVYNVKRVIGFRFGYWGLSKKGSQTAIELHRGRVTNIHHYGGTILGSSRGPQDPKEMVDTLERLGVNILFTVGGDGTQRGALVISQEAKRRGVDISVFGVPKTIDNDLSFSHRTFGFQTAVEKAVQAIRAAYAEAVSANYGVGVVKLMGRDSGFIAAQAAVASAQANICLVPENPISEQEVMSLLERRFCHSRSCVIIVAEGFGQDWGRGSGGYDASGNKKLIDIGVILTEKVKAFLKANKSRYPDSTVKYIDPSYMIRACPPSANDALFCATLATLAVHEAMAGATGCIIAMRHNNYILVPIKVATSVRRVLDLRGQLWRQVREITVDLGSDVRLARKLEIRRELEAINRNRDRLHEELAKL
Chain of Cytochrome P450 1A2 (Homo sapiens) (P05177 whole entry, looked up): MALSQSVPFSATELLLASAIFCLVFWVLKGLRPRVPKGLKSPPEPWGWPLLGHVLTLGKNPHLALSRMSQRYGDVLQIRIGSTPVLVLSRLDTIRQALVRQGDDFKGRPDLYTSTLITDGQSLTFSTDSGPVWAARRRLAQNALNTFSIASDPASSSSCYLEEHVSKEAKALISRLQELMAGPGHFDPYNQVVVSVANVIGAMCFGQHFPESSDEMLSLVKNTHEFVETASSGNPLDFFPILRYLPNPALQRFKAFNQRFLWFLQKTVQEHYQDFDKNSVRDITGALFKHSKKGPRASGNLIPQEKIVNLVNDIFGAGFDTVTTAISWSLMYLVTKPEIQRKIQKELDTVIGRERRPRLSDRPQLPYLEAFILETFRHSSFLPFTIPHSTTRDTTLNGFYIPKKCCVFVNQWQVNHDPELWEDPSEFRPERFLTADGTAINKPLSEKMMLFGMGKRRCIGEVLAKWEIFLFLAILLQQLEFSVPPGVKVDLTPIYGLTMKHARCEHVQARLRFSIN
Chain of Ubiquitin carboxyl-terminal hydrolase 1 (Homo sapiens) (O94782 whole entry, looked up): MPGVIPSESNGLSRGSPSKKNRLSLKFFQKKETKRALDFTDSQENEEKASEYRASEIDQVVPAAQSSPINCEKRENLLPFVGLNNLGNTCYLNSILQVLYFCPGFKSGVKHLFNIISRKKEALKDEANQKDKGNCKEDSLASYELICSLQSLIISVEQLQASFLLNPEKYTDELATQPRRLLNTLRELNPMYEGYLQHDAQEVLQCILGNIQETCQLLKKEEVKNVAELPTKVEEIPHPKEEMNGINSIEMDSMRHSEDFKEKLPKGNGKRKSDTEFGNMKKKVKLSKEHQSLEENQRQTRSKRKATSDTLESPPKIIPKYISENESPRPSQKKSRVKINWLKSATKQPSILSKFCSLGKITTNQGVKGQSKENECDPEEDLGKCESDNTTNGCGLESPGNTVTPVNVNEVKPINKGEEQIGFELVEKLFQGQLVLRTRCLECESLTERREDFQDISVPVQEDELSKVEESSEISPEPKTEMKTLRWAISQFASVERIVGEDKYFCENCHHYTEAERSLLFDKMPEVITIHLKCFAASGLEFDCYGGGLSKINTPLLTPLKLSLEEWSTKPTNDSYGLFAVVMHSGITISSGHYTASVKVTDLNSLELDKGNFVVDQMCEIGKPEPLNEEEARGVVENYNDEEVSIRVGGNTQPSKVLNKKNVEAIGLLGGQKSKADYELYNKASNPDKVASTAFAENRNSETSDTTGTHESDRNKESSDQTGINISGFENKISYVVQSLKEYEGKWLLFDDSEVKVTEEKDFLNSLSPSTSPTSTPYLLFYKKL

As for `O=C1C[C@@H]2OCC=C3CN4CC[C@]56c7ccccc7N1[C@@H]5[C@@H]2[C@H]3C[C@H]46` (tested in a mixture with another compound), the Potency in experiment [1] was more than 11.4 µM; in experiment [12], 8.91 µM (active); in experiment [15] it was 10 µM (active); in [21], 6.75 µM (active). In addition, the activity change, negative = inhibition in experiment [2] is 5.95%; in [3], 1.78% [at 11.4 µM]. The call in [4], in experiment [5], in experiment [7], in experiment [8] and in [9] was inactive. Moreover, the Potency result in experiment [6], in experiment [10], in [11], in experiment [13], in experiment [14] and in experiment [16] was “inactive” throughout. For the same compound, the Potency entry in experiment [17], in [18], in experiment [19] and in [20] was “inactive” in each case.
With `Nc1ccccc1O.O.O=C(O)[C@H]1[O][Sb][O][C@H]1C(=O)O`, the Potency in experiment [1] was more than 11.4 µM; in [25], more than 46 µM; in experiment [26], more than 9.22 µM. Further, the activity change, negative = inhibition is -23.1% [at 2.29 µM] in [22], -17.5% in experiment [23] and -2.79% [at 11.4 µM] in [3]. In addition, in experiment [24], the activity, negative = inhibition is 8.88%. Moreover, the compound was called inactive in [4].
As to `CC1(C)CCC(C)(C)c2c1ccc(O)c2Cc1c(O)ccc2c1C(C)(C)CCC2(C)C`, the Potency was more than 11.4 µM in [1], more than 46 µM in [25] and more than 9.22 µM in experiment [26]. For the same compound, the activity change, negative = inhibition in [2] is -8.54%; in experiment [3] it was -1.06% [at 11.4 µM]. The activity, negative = inhibition in [24] was 0.741%. In addition, the compound was classed as inactive in [4].
As for `C[C@@H]1[C@H]2C=C[C@@H]1[C@@H](c1c3ccc(=O)c(O)c-3oc3c(O)c(O)ccc13)[C@@H]2C(=O)O`, the Potency is more than 11.4 µM in experiment [1], more than 46 µM in experiment [25] and more than 9.22 µM in [26]. In addition, the results for the activity change, negative = inhibition in [2] and in [23] were -14.3% and 3.07%, respectively. Further, in experiment [4], the outcome was inactive.

The values are drawn from PubChem BioAssay (NCATS).
